Broadly, the inhibition is the drop in the measured response relative to a control, in per cent.

The whole screen tested about 290,000 compounds, of which about 11,000 (3.8%) were called active.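 How the source made its calls: active means mean replicate inhibition above about 79%, with every replicate also reaching it (limit read from the data); inconclusive means only one of the two criteria met; inactive means mean below limit and not every replicate reaching it.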 The sample as a whole holds a higher share of actives than the screen did.

FAD-linked sulfhydryl oxidase ALR (Homo sapiens), sequence (P55789 whole entry, looked up): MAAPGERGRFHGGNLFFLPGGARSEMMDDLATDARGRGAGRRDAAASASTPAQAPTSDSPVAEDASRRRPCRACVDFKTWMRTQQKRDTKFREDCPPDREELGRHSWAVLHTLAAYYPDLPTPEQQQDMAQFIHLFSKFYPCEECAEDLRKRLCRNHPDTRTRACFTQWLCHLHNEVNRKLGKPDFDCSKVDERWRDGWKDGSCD

This assay concerns the target FAD-linked sulfhydryl oxidase ALR (Homo sapiens) (UniProt P55789). The assay can be described thus: inhibitors of human ALR sulfhydryl oxidase, primary screen, biochemical, H2O2 detection, HRP-luminol luminescence, single point (AID 485317). As to conditions: purified ALR, DTT oxidation, hits give high values, concentration not given here.
As to `COc1ccc(Br)cc1CN(C)C(=O)C1CC(=O)N(C2CCCC2)C1` (stereo unspecified), the inhibition is -9.84% (inactive).
On to `O=C(COc1ccccc1)N1CCc2ccccc2C1`, for which the inhibition was -0.403% (inactive).
Take `CC(C)Nc1nnc(SCC(=O)/C=C2\N(C)c3ccccc3C2(C)C)s1`: the inhibition is -3.17% (inactive).
With `CC1CN(C(=O)c2ccc([N+](=O)[O-])s2)CC(C)O1` (stereo unspecified) the figure was -91.3% (inactive); with `CC1(C)O[C@H]2CC(=O)OCC23[C@H]2CC[C@@]4(C)[C@H](c5ccoc5)OC(=O)[C@H]5O[C@]54[C@]2(C)C(=O)C[C@@H]13` (stereo partly specified), -10.7% (inactive); with `CC(C)(C)NCc1cc(Br)ccc1OC1CCCC1`, -4.37% (inactive).
With `Cc1ccc(Cc2cnc(N)s2)o1`, the inhibition was 99.1% (active).
As for `Cc1ccc(N2C(=O)C3CC3C2=O)cc1` (stereo unspecified), the inhibition was -2.01% (inactive).
With `COc1ccc(OC)c(S(=O)(=O)Nc2c(C)nn(C)c2C)c1`, the inhibition is -0.73% (inactive).
The result for `Cc1ccc(S(=O)(=O)N2CCCCC2)cc1C(=O)N(C)CC(=O)Nc1cccc(F)c1` reads -10.8% (inactive); that for `CCOC(=O)c1[nH]c2ccc(OC)cc2c1NC(=O)CCN1CCN(Cc2ccccc2)CC1`, 24.1% (inactive); that for `CCOc1ccc(NC(=O)c2ccc(NC(=O)CN3C(=O)C(=O)N(CC(C)C)C3=O)cc2)cc1`, -8.04% (inactive).
The result for `O=C(Cn1c(=O)sc2ccccc21)Nc1nc2c(s1)CCCC2` reads 42.4% (inactive); that for `c1csc(-c2cn3c(n2)SCC3)c1`, 92.3% (active); that for `COC(=O)N/N=C/c1ccc(/C=N/NC(=O)OC)cc1`, -1.28% (inactive).
For the compound `O=C(CSc1nnnn1-c1ccc2c(c1)CCC2)Nc1ccc2c(c1)OCCO2`, the inhibition is -26.1% (inactive).
In the case of `COc1ccc(CCNc2cc(N3CCN(C(=O)c4ccccc4OC)CC3)ccc2[N+](=O)[O-])cc1OC`, the inhibition was -7.83% (inactive).
The result for `COCCNC(=O)CN1C(=O)CSc2ncccc21` reads 95.3% (active).
For `CNC[C@H]1Oc2c(NC(=O)C3CCCCC3)cccc2C(=O)N([C@H](C)CO)C[C@@H]1C`, the inhibition was -1.07% (inactive).
With `CN1CCN(c2nc(Nc3ccc(O)cc3)nc3ccccc23)CC1` the figure was 98.9% (active); with `CCCCn1c(N)c(N(CC(C)C)C(=O)CSc2ccc([N+](=O)[O-])cc2)c(=O)[nH]c1=O`, -3.66% (inactive); with `Cc1ccc(OCC(=O)N2CCN(S(=O)(=O)c3ccc(Cl)s3)CC2)cc1C`, -2.26% (inactive).
`O=C1N[C@@H](Cc2ccccc2)C(=O)N2[C@@H]3N(S(=O)(=O)c4ccc(F)cc4)c4ccccc4[C@]3(Br)C[C@@H]12`: the inhibition is -1.43% (inactive).
Take `COc1cc(/C=N/NC(=O)c2ccc(N3CCCC3=O)cc2)ccc1O`: the inhibition is 28% (inactive).
Take `CCOc1ccc(-c2ccc(SCC(=O)N3CCOCC3)nn2)cc1`: the inhibition was -5.59% (inactive).
Turning to `COc1ccc(N2CCN(C(=O)COC(=O)c3cccc(S(=O)(=O)Nc4ccccc4OC)c3)CC2)cc1`, the inhibition is 1.72% (inactive).
The result for `Cc1ccc(-c2nc(CS(=O)CC(=O)NC3CCCC3)c(C)o2)cc1` (stereo unspecified) reads 99.1% (active); that for `COc1ccc(C(=O)N/N=C2\CCS(=O)(=O)c3ccc(F)cc32)cc1OC`, -0.529% (inactive); that for `Cc1cccc(NC(=O)CSc2nc3[nH]ncc3c(=O)[nH]2)c1`, 1.74% (inactive).
As to `C=CCn1c(SCc2ccc(C(=O)NCCO)cc2)nc2ccccc2c1=O`, the inhibition is 98.7% (active).
Turning to `COC(=O)[C@]1(C)CCC[C@@]2(C)C3CC[C@]4(OC(C)=O)C[C@@]3(CCC21)CC4=NO` (stereo partly specified), the inhibition was -3.27% (inactive).
Regarding `CCN(C(=O)COC(=O)/C=C/c1nc2ccccc2s1)C1CCS(=O)(=O)C1` (stereo unspecified), the inhibition was 94.6% (active).
With `O=C(CSc1nc2ccccc2c(=O)[nH]1)Nc1nc(-c2ccc(Br)cc2)cs1` the figure was -3.23% (inactive); with `Cc1noc(C)c1C(=O)OC(C)C(=O)Nc1ccc2c(c1)OCO2` (stereo unspecified), -0.736% (inactive); with `Brc1ccc(CN2CC[C@H]3C=CCc4cccc(c43)C2)cc1`, -17.1% (inactive).
With `CC(C)Oc1ccccc1C(=O)NC(CO)C(=O)O` (stereo unspecified) the figure was 2.33% (inactive); with `COc1cc(/C=N\NC(=O)CNC(=O)c2cccc([N+](=O)[O-])c2)ccc1O`, 98.6% (active).
Regarding `O=C(Nc1ccc2c(c1)OCCO2)C1CCCN(c2ncccn2)C1` (stereo unspecified), the inhibition is -3.09% (inactive).
Take `COc1ccc2[nH]c(=S)cc(C)c2c1`: the inhibition is -27.6% (inactive).
On to `COc1ccc(-c2csc(Nc3ccccn3)n2)cc1`, for which the inhibition is 32.2% (inactive).
Consider `O=C(COC(=O)Cc1ccccc1F)NNC(=O)c1ccc(Cl)cc1`, for which the inhibition was 0.881% (inactive).
Turning to `Cc1cccc(NC(=O)CN2C(=O)c3ccccc3C2=O)c1C`, the inhibition was 2.16% (inactive).
As to `Cn1c(SCC(=O)N2CCOCC2)nnc1-c1ccc(NC(=O)c2ccccc2F)cc1`, the inhibition was -5.97% (inactive).
Consider `O=C(O)CC1=C(Nc2ccccc2)C(=O)N(c2ccccc2)C1c1ccc(Cl)cc1` (stereo unspecified), for which the inhibition is 96.7% (active).
With `N#C/C(=C(/O)Cc1cccc2ccccc12)c1nc2ccccc2s1` the figure was 4.12% (inactive); with `CCC(CC)NC(=O)/C=C/c1cccc([N+](=O)[O-])c1`, -3% (inactive).
With `O=C(COC(=O)c1cccc(Cl)c1)NC(=O)NCc1ccccc1` the figure was -1.07% (inactive); with `COc1ccccc1N1N=C(c2cccs2)CC1c1ccccc1` (stereo unspecified), 97.2% (active); with `CCn1c(NC(=O)c2ccccc2)c(-c2cccs2)c(=O)c2ccccc21`, -3.02% (inactive).
For the compound `O=C(Cc1ccc(S(=O)(=O)N2CCOCC2)s1)N1CCN(c2ccc(C(F)(F)F)cc2[N+](=O)[O-])CC1`, the inhibition is -1.8% (inactive).
In the case of `CN(C(=O)c1cccc(NC(=O)C2CCN(C(=O)OC(C)(C)C)CC2)c1)C1CCC1`, the inhibition is 4.19% (inactive).
For `COc1cccc(-c2nn(-c3ccccc3)cc2/C=C(\C#N)C(=O)NCCCn2ccnc2)c1`, the inhibition was -6.12% (inactive).
As for `CC(OC(=O)CCCOc1ccccc1)C(=O)Nc1ccc(Cl)cn1` (stereo unspecified), the inhibition is -0.655% (inactive).
For the compound `CCOc1ccc(-c2cc(C(=O)N/N=C/c3ccc(O)cc3)c3ccccc3n2)cc1`, the inhibition is 1.65% (inactive).
Regarding `CC(C)CN(C(=O)COC(=O)c1ccc(Cl)c(N)c1)c1c(N)n(Cc2ccccc2)c(=O)[nH]c1=O`, the inhibition was -4.01% (inactive).
Turning to `Cc1ccc(C)c(-c2nnc(NC(=O)CS(=O)(=O)c3ccccc3)o2)c1`, the inhibition was 1.8% (inactive).
With `O=C(COC(=O)/C=C/c1ccc(Br)o1)Nc1cccc(S(=O)(=O)N2CCOCC2)c1` the figure was -1.78% (inactive).
`O=C(NCCCc1ccccc1)C1CCC(=O)N(CCc2ccc(Cl)cc2)C1` (stereo unspecified): the inhibition was 0.977% (inactive).
The result for `Cc1cc(N=Nc2ccc3ccccc3c2)ccc1O` reads 86% (active); that for `CC(NC(=O)COC(=O)Cn1cc(C(F)(F)F)ccc1=O)c1ccccc1` (stereo unspecified), -3.5% (inactive).
As for `O=C1N[C@@H](Cc2ccccc2)C(=O)N2[C@H]1C[C@]1(Br)c3ccccc3N(S(=O)(=O)c3ccccc3)[C@H]21`, the inhibition was -12.1% (inactive).
With `O=C(COC(=O)COc1cc(Cl)c(Cl)cc1Cl)NC1CC1` the figure was -25.6% (inactive); with `Cc1ccc(-n2ncc3c(Nc4cccc(C(=O)O)c4)ncnc32)cc1`, 94% (active).
For `CC(=O)Nc1ccc(NC(=O)CSc2nnnn2C2CCCCC2)cc1`, the inhibition was -20.6% (inactive).
On to `Cc1ccc(NC(=O)COC(=O)C2CC2)cc1S(=O)(=O)N1CCOCC1`, for which the inhibition was 3.43% (inactive).
With `COc1cc(OC)cc(C(=O)NC(C(=O)N2CCC2)C(C)C)c1` (stereo unspecified), the inhibition is 3.67% (inactive).

The record behind these values is PubChem BioAssay AID485317 (Broad Institute, 2010).
